Assay outcomes from PubChem.
Rows were chosen to be rich in hits. Some 1.3% of all compounds tested hit in one or more screens of this group.
NPR2 activator = GC-B (human) receptor activation. HEK293-GC-B cells, CNP EC30, cGMP TR-FRET; 0% at EC30 CNP, 100% saturating CNP. P20594. activation, % at 10 µM. AID 1920062. hit rate 0.11% among 370,000;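 active = activation at 10 µM reaching about 35% in either raw or pattern-adjusted values, limit read from the data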
KLK7 zymogen act = activates the human kallikrein-7 zymogen; hit rate 0.9% among 370,000; purified proKLK7, EDANS-DABCYL substrate fluorescence; 100% is mature enzyme control, 0% vehicle; P49862; activation, % at 7 µM;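 active = activation above the mean of all tested compounds plus 3 SD, computed per campaign excluding outliers beyond control limits, cut at about 13% in these data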
Target sequence (P49862 whole entry, looked up): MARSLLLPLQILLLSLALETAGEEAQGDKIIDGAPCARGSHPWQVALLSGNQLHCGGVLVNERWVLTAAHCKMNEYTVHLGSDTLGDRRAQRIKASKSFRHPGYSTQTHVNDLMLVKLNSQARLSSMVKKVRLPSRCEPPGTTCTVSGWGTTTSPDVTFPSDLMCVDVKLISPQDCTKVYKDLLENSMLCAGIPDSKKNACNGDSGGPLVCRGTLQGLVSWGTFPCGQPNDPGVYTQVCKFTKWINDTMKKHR
GC-A act = GC-A (human) enzyme activation; P16066; hit rate 0.14% among 370,000; HEK293 GC-A cells, cGMP TR-FRET, EC30 ANP; 0% at EC30 ANP, 100% saturating ANP; activation, % at 10 µM; in the data active = activation above about 40%
HIF activator = HIF pathway transcriptional activation | hit rate 0.32% among 300,000 | U2OS HRE-luciferase reporter, luminescence; normalized: DMSO 0%, desferrioxamine 100% | activation, % at 7.5 µM (by protocol);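 active = mean activation of at least 10% of the iron chelator positive control signal, with at least half of replicates also reaching 10%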
An asterisk follows results filed as active; / = no result shown.

SMILES	NPR2 activator	KLK7 zymogen act	GC-A act	HIF activator
CC(=O)N1Cc2ccccc2CC1C(=O)N1CCN(c2ccccc2)CC1 (stereo not given)	78*	0	1	0
c1coc(-c2nnc3n2N=C(c2ccc4c(c2)OCO4)CS3)c1	17	0	21	/
Cc1ccc(Nc2nc(CSc3nnc(-c4ccncc4)n3C)cs2)cc1	-2	-1	-1	258*
O=C(CCCOc1ccc(Cl)cc1Cl)N/N=C/c1ccccc1O	-2	-4	6	11*
CCCC(=O)Nc1nc2c(C)c(Cl)ccc2s1	-3	1	43*	0
COc1ccc(-c2ccnc3nc(N4CCOCC4)nn23)cc1	3	44*	2	0
Cc1sc(NC(=O)c2cccc(N3C(=O)CCC3=O)c2)nc1-c1ccccc1	-7	3	77*	0
Cc1ccc(CSc2nnc(-c3ccncc3)n2C)cc1	-3	0	2	0
Cc1cc2nc(/C=C/c3cccnc3)[nH]c2cc1C	-11	44*	-2	2
O=C1c2ccccc2NC(c2cccc(F)c2)N1Cc1ccccc1 (stereo not given)	-6	11	-19	-1
COc1ccc(-c2c(C)oc3c(CN4CCCCC4C)c(O)ccc3c2=O)cc1OC (stereo not given)	-1	5	2	0
O=Cc1nc(Nc2cc(F)cc(F)c2)nc(NC2CCCC2)n1	-4	/	35	/
COc1ccc(S(=O)(=O)Oc2ccc3ccccc3c2)cc1	-3	0	2	3
CN=C1c2cc3cc(OC)ccc3n2CCN1C	-3	1	4	0
CN[C@H]1C[C@H]2c3[nH]c4c(-c5cccc(C)c5)cccc4c3CCN2C(=O)[C@H]1[C@H](C)O	-13	1	-19	/
N#Cc1c(C(F)(F)F)cc(-c2ccc(Cl)cc2)[nH]c1=O	-2	21*	0	0
COc1cccc(/C=N/NC(=O)C(=O)Nc2ccccc2OC(F)(F)C(F)F)c1O	-12	-1	1	26*
COc1ccc(CNC(=O)CN(CC2CCCO2)C(=O)CNS(=O)(=O)c2ccc(C)cc2)cc1 (stereo not given)	2	0	1	27*
CCc1ccc(NC(=O)CSc2nc3n[nH]c(C)c3c(=N)n2-c2cccc(OC)c2)cc1	-8	1	-8	0
C=CCn1c(COc2ccc(Cl)cc2)nnc1SCC(=O)c1ccccc1	5	0	-2	/
CCCn1cnc2c(=S)nc(N)[nH]c21	44*	0	43*	0
O=C(CSc1cccc2cccnc12)OCC(=O)c1ccccc1	-8	73*	-1	0
Cc1ccc(NC(=O)c2cc(S(=O)(=O)N(C)C)ccc2N2CCCC2)cc1S(=O)(=O)N(C)C	38*	0	37	0
Cc1ccc2nc(-c3ccc4c(c3)OCCO4)cc(C(=O)O)c2c1	-10	0	-8	0
CCOC(=O)c1ccccc1NC(=O)COC(=O)c1ccc(OCC(=O)N2CCOCC2)c(OCC)c1	35*	1	24	/
SMILES	NPR2 activator	KLK7 zymogen act	GC-A act	HIF activator
COC(=O)C1CN(Cc2cn(Cc3ccc(C)cc3)nn2)CCS(=O)(=O)N1Cc1ccccc1 (stereo not given)	-3	0	3	/
COc1ccc(C(=O)COc2ccc3ccc(=O)oc3c2)c(OC)c1	2	-7	-4	0
CC(=O)Nc1ccc(Nc2c3c4c(cccc4n(C)c2=O)C(=O)c2ccccc2-3)cc1	38*	-1	28	0
COC(=O)[C@@H]1[C@H](O[Si](C)(C)C(C)(C)C)[C@H]2O[C@H]2C[C@H]1S(=O)(=O)c1ccccc1	0	/	0	/
CCOCCCNC(=O)c1cc(-c2ccc(Br)s2)nc2ccccc12	-17	-9	-9	0
Oc1c(CN2CCc3ccccc3C2)cc(Cl)c2cccnc12	/	/	/	50*
CC(C)(C)c1ccc(-c2nnc3n2N=C(c2ccc4ccccc4c2)CS3)cc1	4	0	-2	/
COc1ccc(-c2cc(C(=O)NC3CCCC3)c3ccccc3n2)cc1	-2	-35	2	-1
c1csc(-c2nc3nc4ccccc4nc3n2Cc2ccc3c(c2)OCO3)c1	38*	0	25	/
CCCn1c2ccccc2c2cnn(CC(=O)NC3CCCC(C)C3C)c(=O)c21 (stereo not given)	3	0	1	13*
Cc1ccc(NC(=S)NNC(=O)CSc2nc3ccccc3c(=O)n2-c2ccc(Cl)cc2)cc1	-3	0	-1	/
